Experiment in all cases: DAPPL (digital affinity profiling via proximity ligation, sequencing); 10 mM Tris-HCl pH 7.5, 50 mM NaCl, 1 mM DTT, 4% glycerol, room temperature, 30 min; GST-TFs on glutathione beads, 16-mer random dsDNA library, 0.1% formaldehyde crosslink after washing; high values mean tight binding
Details in all cases: protein: recombinant; tags: N-terminal GST; dsDNA, one strand shown

For assay [1], the target named is T1, ELK1 (Homo sapiens, UniProt P19419 1-428).
T1 sequence: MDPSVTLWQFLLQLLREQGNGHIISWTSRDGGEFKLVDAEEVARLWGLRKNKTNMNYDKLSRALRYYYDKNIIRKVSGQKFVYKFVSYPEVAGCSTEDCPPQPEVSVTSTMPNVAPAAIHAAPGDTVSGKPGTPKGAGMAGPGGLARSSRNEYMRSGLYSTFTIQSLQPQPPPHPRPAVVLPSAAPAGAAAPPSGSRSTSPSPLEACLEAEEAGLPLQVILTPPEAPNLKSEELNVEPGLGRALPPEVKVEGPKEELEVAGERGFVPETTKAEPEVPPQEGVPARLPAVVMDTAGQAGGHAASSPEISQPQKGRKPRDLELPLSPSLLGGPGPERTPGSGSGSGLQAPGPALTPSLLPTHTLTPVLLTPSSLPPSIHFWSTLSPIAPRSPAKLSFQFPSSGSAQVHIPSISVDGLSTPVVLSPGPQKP
The method, boiled down: (§1)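 Beads coated with glutathione captured GST-fused human transcription factors that had been expressed in yeast, and the factors were then given DNA barcodes and pooled with a tag-only sample. The pools were incubated with 200 nmole of a random double-stranded 16-mer DNA library in Tris/NaCl/DTT/glycerol buffer for 30 min at room temperature, washed, crosslinked with 0.1% formaldehyde and proximity-ligated with BsaI/T4 ligase at 37 °C for 1 h. PCR amplification and Illumina NextSeq500 sequencing came last. Binding signal is each hexamer's read frequency for a factor divided by its frequency for the tag-only sample.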

The target in assay [2] is T2, GABPA (Homo sapiens, UniProt Q06546 1-454).
T2 sequence: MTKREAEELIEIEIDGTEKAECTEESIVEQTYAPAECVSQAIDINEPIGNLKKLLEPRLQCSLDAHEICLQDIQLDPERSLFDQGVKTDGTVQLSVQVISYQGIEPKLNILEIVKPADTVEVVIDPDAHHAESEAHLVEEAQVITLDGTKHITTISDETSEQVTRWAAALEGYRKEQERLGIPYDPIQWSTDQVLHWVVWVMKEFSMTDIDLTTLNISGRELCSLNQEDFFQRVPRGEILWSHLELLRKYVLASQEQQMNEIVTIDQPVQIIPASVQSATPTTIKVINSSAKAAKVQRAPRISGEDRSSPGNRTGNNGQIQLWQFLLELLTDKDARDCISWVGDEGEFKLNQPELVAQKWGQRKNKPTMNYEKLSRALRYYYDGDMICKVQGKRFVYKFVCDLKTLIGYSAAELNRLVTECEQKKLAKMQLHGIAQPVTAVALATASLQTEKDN
The method, boiled down: as §1

In assay [3] the target is T3, ERG (Homo sapiens, UniProt P11308 1-479).
T3 sequence: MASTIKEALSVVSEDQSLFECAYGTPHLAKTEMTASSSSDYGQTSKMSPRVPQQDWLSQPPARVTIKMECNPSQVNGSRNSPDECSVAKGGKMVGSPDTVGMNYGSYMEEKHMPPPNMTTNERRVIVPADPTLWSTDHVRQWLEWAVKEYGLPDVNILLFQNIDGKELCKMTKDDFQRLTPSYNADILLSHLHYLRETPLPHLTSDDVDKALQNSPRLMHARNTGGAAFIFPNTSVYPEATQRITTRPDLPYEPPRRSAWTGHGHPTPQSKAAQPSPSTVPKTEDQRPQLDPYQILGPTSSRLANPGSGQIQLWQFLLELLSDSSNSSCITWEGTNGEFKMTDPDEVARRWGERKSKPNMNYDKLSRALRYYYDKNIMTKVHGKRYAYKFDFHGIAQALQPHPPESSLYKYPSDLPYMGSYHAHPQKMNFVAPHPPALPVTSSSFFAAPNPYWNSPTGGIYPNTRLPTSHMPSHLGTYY
The gist of the method: as §1

In assay [4] the target is ELF1 (Homo sapiens, UniProt P32519 1-619). The method, boiled down: as §1
Assay [5] deals with T4, EHF (Homo sapiens, UniProt Q9NZC4 1-300).
T4 sequence: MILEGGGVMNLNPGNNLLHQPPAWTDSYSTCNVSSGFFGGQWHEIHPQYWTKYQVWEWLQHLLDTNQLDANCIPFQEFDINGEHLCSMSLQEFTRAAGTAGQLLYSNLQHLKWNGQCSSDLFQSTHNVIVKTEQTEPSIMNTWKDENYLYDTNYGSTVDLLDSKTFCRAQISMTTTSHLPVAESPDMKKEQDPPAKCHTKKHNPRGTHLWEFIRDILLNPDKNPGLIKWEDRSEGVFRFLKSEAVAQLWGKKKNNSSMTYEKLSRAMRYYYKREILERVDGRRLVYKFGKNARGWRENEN
The gist of the method: as §1

In assay [6] the target is SPIB (Homo sapiens, UniProt Q01892 1-262). The method, boiled down:
as §1

The target in assay [7] is T5, FEV (Homo sapiens, UniProt Q99581 1-238).
T5 sequence: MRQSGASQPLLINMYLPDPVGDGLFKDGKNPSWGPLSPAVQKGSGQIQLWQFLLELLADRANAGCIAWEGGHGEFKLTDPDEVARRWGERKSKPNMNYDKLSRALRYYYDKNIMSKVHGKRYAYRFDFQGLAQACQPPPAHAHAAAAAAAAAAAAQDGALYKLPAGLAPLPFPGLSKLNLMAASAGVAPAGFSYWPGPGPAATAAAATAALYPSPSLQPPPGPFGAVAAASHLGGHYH
The method, boiled down:
as §1

Assay [8] deals with ETV5 (Homo sapiens, UniProt P41161 1-510). The method, boiled down: as §1
The target of assay [9] is ELF4 (Homo sapiens, UniProt Q99607 1-663). The gist of the method: as §1
Assay [10] deals with T6, ELK4 (Homo sapiens, UniProt P28324-2 1-405).
T6 sequence: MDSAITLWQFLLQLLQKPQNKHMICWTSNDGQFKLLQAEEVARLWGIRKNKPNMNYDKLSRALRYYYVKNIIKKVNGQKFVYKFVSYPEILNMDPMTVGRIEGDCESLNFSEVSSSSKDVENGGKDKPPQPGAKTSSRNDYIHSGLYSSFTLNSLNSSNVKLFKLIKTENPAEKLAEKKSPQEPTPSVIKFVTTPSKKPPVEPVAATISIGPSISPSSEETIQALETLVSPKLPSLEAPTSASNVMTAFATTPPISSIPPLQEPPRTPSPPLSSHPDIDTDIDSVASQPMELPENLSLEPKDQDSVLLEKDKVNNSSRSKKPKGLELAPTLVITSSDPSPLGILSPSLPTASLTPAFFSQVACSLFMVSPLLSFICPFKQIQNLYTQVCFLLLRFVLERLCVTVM
The gist of the method:
as §1

The target in assay [11] is ETV1 (Homo sapiens, UniProt P50549 1-477). The gist of the method:
as §1

The target of assay [12] is T7, ERF (Homo sapiens, UniProt P50548 1-548).
T7 sequence: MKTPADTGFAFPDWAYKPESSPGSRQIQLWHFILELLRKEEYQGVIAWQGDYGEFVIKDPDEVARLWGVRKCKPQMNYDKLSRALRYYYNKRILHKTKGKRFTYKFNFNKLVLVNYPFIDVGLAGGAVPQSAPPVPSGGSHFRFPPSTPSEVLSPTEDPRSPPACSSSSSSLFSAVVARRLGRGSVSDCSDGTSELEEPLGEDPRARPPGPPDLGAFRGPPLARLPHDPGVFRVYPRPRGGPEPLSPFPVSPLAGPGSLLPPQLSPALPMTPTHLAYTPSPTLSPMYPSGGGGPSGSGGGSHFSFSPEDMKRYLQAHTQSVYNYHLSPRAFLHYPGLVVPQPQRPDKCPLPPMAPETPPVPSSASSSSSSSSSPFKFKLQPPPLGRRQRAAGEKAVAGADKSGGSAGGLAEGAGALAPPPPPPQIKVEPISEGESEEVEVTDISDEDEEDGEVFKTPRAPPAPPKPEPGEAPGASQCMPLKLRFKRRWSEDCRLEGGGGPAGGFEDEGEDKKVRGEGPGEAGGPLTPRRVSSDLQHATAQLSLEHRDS
The method, boiled down:
as §1

The target in assay [13] is T8, ETV3L (Homo sapiens, UniProt Q6ZN32 1-361).
T8 sequence: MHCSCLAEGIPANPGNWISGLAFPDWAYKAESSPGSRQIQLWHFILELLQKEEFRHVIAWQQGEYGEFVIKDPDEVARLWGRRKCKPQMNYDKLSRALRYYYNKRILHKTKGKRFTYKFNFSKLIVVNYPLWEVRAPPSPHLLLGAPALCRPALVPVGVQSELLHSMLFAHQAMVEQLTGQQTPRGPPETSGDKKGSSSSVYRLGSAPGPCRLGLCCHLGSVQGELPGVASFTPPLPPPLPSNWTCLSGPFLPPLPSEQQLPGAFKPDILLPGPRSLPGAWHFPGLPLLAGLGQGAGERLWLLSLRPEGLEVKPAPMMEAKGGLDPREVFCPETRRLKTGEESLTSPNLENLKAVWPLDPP
The gist of the method: as §1

For assay [14], the target named is T9, ETS2 (Homo sapiens, UniProt P15036 1-469).
T9 sequence: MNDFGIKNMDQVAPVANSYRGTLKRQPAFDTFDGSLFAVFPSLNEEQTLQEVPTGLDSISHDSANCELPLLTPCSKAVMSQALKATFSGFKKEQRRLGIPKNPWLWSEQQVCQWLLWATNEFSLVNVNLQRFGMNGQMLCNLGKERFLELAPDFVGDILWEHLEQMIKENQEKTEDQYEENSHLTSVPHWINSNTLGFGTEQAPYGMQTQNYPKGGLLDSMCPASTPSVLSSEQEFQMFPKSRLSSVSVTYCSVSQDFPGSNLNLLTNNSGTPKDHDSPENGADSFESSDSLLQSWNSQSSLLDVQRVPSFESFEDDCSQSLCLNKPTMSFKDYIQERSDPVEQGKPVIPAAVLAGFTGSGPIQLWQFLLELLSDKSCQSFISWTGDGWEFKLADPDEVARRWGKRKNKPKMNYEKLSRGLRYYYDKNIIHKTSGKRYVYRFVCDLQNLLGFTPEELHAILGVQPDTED
The method, boiled down: as §1

In assay [15] the target is T10, SPDEF (Homo sapiens, UniProt O95238 1-335).
T10 sequence: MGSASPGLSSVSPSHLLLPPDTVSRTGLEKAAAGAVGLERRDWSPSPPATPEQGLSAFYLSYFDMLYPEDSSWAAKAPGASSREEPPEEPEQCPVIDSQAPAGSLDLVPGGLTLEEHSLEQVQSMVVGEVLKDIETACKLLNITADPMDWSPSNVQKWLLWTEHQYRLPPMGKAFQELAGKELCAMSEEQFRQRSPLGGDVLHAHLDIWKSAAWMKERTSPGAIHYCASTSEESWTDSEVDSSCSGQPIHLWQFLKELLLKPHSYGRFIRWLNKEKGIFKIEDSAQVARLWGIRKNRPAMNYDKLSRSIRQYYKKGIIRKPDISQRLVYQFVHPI
The method, boiled down:
as §1

Assay [16] has as its target T11, ETV7 (Homo sapiens, UniProt Q9Y603 1-341).
T11 sequence: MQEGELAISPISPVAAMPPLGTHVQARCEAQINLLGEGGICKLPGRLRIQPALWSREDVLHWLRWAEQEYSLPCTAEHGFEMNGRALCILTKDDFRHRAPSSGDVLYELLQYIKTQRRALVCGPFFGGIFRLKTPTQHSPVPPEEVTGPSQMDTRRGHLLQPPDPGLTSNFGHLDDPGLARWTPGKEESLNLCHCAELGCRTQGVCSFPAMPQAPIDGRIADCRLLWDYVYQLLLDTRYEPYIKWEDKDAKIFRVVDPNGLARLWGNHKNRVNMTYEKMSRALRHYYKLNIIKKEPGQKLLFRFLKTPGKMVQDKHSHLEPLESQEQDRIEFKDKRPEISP
The method, boiled down: as §1

In assay [17] the target is T12, ETV3 (Homo sapiens, UniProt P41162-2 1-143).
T12 sequence: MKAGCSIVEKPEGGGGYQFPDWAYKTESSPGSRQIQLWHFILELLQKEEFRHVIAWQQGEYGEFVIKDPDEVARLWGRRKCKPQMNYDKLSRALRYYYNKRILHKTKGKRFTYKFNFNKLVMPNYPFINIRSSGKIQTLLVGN
The gist of the method:
as §1

The target in assay [18] is ETV6 (Homo sapiens, UniProt P41212 1-452). The gist of the method:
as §1

Chain of ELF1 (P32519 whole entry): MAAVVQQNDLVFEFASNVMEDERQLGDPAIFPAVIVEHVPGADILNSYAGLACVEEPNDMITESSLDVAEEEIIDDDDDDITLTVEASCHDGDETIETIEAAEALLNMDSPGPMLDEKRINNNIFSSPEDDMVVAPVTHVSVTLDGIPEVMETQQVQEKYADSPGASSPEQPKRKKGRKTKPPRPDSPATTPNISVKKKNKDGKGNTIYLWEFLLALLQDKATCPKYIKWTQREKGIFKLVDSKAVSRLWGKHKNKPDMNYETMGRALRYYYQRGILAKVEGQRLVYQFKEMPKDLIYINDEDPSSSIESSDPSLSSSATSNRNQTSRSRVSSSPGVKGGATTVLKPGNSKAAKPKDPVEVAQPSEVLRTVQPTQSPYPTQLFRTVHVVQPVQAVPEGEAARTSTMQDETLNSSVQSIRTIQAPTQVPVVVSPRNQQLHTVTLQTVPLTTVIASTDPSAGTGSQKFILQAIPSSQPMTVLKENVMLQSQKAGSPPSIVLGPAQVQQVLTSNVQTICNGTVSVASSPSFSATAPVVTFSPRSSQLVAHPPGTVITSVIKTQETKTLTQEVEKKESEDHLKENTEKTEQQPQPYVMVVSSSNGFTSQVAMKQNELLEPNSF
Chain of ETV5 (P41161 whole entry): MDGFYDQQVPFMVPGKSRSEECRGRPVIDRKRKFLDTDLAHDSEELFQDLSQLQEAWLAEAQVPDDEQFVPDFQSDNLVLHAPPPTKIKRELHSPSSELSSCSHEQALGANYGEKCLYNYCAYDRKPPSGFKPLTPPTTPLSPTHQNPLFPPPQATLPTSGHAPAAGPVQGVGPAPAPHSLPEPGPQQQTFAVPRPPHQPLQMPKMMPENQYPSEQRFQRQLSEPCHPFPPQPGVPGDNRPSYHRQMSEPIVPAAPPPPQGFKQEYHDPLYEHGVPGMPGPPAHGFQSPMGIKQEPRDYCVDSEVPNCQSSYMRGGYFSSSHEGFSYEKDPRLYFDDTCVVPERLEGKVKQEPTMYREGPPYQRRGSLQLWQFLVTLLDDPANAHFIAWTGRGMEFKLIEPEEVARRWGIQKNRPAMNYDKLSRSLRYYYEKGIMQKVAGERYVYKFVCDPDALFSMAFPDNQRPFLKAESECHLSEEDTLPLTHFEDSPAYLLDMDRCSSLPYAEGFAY
Chain of ETV6 (P41212 whole entry): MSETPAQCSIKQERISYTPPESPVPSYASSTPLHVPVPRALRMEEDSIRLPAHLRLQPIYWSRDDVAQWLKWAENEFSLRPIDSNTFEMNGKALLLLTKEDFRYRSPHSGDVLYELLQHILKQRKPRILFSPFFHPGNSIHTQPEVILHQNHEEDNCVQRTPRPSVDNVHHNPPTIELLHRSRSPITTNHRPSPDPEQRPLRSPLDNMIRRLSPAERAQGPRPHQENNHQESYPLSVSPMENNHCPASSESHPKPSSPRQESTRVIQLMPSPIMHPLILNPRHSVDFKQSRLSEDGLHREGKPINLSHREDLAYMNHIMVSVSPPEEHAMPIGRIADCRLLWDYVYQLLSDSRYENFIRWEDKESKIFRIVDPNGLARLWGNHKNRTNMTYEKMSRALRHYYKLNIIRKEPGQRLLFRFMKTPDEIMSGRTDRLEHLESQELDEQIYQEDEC
Chain of ETV1 (P50549 whole entry): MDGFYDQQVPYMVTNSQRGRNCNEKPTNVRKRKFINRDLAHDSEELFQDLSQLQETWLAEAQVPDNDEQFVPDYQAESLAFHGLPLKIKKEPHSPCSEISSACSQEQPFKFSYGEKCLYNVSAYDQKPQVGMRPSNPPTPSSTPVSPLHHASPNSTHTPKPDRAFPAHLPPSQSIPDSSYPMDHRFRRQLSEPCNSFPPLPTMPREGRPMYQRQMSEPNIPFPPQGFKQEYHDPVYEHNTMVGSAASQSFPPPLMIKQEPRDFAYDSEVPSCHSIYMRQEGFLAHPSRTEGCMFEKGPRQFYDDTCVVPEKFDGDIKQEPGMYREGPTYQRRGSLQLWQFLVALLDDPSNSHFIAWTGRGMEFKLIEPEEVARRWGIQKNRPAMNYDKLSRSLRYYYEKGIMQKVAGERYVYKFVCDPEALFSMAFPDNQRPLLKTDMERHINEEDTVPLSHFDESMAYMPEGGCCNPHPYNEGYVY
Chain of ELF4 (Q99607 whole entry): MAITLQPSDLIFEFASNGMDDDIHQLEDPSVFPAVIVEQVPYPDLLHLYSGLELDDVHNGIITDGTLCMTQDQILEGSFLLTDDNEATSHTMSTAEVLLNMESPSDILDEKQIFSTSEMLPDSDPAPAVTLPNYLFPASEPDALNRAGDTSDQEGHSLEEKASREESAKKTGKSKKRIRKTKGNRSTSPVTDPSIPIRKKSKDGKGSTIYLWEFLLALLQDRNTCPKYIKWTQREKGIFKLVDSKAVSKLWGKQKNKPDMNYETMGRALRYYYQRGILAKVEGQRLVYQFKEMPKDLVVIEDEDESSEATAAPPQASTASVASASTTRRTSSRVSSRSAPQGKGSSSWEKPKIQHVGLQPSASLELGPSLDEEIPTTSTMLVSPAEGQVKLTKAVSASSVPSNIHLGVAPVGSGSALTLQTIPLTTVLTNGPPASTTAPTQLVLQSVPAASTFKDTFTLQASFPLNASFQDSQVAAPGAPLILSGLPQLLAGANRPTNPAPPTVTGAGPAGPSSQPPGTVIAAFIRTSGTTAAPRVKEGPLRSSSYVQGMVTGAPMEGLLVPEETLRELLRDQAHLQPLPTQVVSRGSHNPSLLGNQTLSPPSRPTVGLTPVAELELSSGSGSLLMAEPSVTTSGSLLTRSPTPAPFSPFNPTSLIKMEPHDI
Chain of SPIB (Q01892 whole entry): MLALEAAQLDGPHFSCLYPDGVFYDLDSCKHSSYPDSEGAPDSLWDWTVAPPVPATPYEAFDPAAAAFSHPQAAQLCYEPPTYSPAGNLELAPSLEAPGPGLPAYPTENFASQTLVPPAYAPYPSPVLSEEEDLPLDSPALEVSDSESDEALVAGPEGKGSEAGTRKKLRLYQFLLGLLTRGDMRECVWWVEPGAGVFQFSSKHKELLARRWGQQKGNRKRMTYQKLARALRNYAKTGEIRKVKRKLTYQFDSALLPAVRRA

As to GGCTAC, the binding signal in assay [1] is 1.12 fold enrichment (6-mer frequency, TF over GST control); in assay [2] it was 1.18 fold enrichment (6-mer frequency, TF over GST control); in assay [3], 1.09 fold enrichment (6-mer frequency, TF over GST control); in assay [4], 1.26 fold enrichment (6-mer frequency, TF over GST control); in assay [5], 1.07 fold enrichment (6-mer frequency, TF over GST control); in assay [6], 1.16 fold enrichment (6-mer frequency, TF over GST control). Moreover, the binding signal in [7] is 1.1 fold enrichment (6-mer frequency, TF over GST control); in assay [8], 1.22 fold enrichment (6-mer frequency, TF over GST control); in assay [9] it was 1.17 fold enrichment (6-mer frequency, TF over GST control); in assay [10] it was 1.1 fold enrichment (6-mer frequency, TF over GST control); in assay [11] it was 1.12 fold enrichment (6-mer frequency, TF over GST control); in [12], 1.12 fold enrichment (6-mer frequency, TF over GST control). In addition, the binding signal is 1.16 fold enrichment (6-mer frequency, TF over GST control) in assay [13]; 1.2 fold enrichment (6-mer frequency, TF over GST control) in [14]; 1.22 fold enrichment (6-mer frequency, TF over GST control) in assay [15]; 1.26 fold enrichment (6-mer frequency, TF over GST control) in assay [16]; 1.07 fold enrichment (6-mer frequency, TF over GST control) in assay [17]; 1.2 fold enrichment (6-mer frequency, TF over GST control) in [18].

The values above are taken from article PMC7862700, “An all-to-all approach to the identification of sequence-specific readers for epigenetic DNA modifications on cytosine”.
